This is a sample that favours compounds with a hit; in the whole collection about 0.93% have one here.
CDC25B-CDK2 inh = primary biochemical HTRF screen for blockers of M-phase inducer phosphatase 2 binding to CDK2/cyclin A; HTRF CDC25B-CDK2/CyclinA binding, anti-His/anti-Flag; stronger effect = higher value; z-score (no concentration beside the values); 94,000 compounds, 0.72% hits; in the data active = z-score above about 3.2
HIV TAR-Tat = TAR RNA-Tat peptide displacers, HIV-1, primary screen, biochemical, FRET, FAM/TAMRA-labeled Tat | HIV-1 TAR RNA, Tat peptide displacement FRET; stronger effect = higher value | z-score (no concentration beside the values) | 100,000 compounds, 0.6% hits | AID 1259389, 2018; active = z-score of 3 or more in at least 2 runs
Active calls of the source: *; . = no result given; ! = not active in a repeat.

SMILES	CDC25B-CDK2 inh	HIV TAR-Tat
Cc1onc(-c2c(Cl)cccc2Cl)c1NC(=O)NNc1ccccn1	9.5*	.
O=C(Nc1ccccc1Cl)NC1CCN(c2nc3ccccc3s2)CC1	-1.3	0.7
O=C(/C=C/c1cccs1)NC(=S)Nc1ccccc1	8.3*	.
CC(C)=CC[C@@H](O)C1=CC(=O)c2c(O)ccc(O)c2C1=O	.	34*
Cc1cc2nc(COC(=O)COc3ccc(C)c(C)c3)cc(=O)n2o1	.	0.57
CCc1nnc(NC(=O)C(=O)c2cc(C)n(-c3ccc(F)cc3)c2C)s1	-2.8	2.3
O=C(CCc1nc2sc3c(c2c(=O)[nH]1)CCCCC3)NC1CCCCC1	.	-0.45
COc1ccc(Oc2ccc([N+](=O)[O-])cc2-c2nc(-c3ccccn3)no2)cc1	-1.5	.
Cc1ccccc1N1CSC2=C(C#N)C(c3cccc(F)c3)CC(=O)N2C1 (stereo unspecified)	8*	-1.5
Clc1ccc2nc(Nc3ccc4c(c3)OCO4)c3nncn3c2c1	-1.3	0.55
CCC(C(=O)NCCc1cccs1)n1nc(C)c2sc3ccccc3c2c1=O (stereo unspecified)	-1.1	1.5
Cc1cc2oc(C(=O)Nc3sc4c(c3C(=O)NCc3cccnc3)CCCC4)cc(=O)c2cc1C	0.22	-6.7
COC(=O)c1cscc1OC(=O)c1ccc(C(F)(F)F)cc1	17*	.
Cc1ccc(C)c(NC(=O)N2CCCn3nc(-c4cccn4C)cc32)c1	.	0.84
NC(=O)c1nc(-c2cccnc2)nc2c1[nH]c(=O)n2C1CCCCC1	-1.3	.
CC(=O)NC1=NN(C(C)=O)C(c2ccc(C)o2)S1 (stereo unspecified)	-2.3	16*
Cc1nn(-c2nncc(-c3ccc(F)cc3)n2)c2c1C(c1ccc(Cl)cc1)CC(=O)N2 (stereo unspecified)	-1.3	1.7
COc1cccc(CNC(=O)Cn2nc3cnc4ccccc4n3c2=O)c1OC	-0.51	0.92
CN(C)CCN(Cc1ccco1)S(=O)(=O)c1ccc2c(c1)C(C)(C)C(=O)N2C	.	-0.29
CC1=NS(=O)(=O)c2cc(C(=O)N3CCN(C)CC3)ccc2N1CC(C)C	.	1.8
CCN(CCO)c1cc(NC(C)C)c2c3c(onc13)-c1ccccc1C2=O	0.53	-0.77
CCOC(=O)C1CCN(c2n[nH]c(=O)c3ccccc23)CC1	-1.4	-0.5
CCC12CN3CC(CC)(CN(C1)C3c1cccc(OC)c1O)C2O (stereo unspecified)	0.01	0.4
CCc1cc2c(cc3c(=O)n(CC(=O)NCc4ccccn4)ncn32)s1	-1.6	-0.32
COc1cccc(Cn2cc3c(-c4ccc(OC)c(OC)c4)nnc-3c3cc4c(cc32)OCCO4)c1	2.8	5.1*
SMILES	CDC25B-CDK2 inh	HIV TAR-Tat
CNC[C@H](O)c1ccc(O)c(O)c1	-1.7	.
Cc1ccc(-c2cc(C(=O)O)c3c(-c4ccccc4)[nH]nc3n2)cc1	.	0.86
COc1ccc(N2CSC3=C(C#N)C(c4cccc(OC)c4OC)CC(=O)N3C2)cc1 (stereo unspecified)	4*	-5.7
Oc1ccc(-c2nc(-c3ccccc3)c(-c3ccc(O)cc3)[nH]2)cc1	-1.4	-1.7
Cc1ccc(S(=O)(=O)/N=C2\C=C(n3cnc4ccccc43)C(=O)c3ccccc32)cc1	17*	.
CCCS(=O)(=O)N1CCN(C(=O)c2cc(-c3cccs3)[nH]n2)CC1	.	0.79
CCCN[C@H]1CCc2nc(N)sc2C1	-0.45	11*!
Cc1c2c(=O)n(-c3ccccc3)[nH]c2cc(=O)n1Cc1ccco1	4.3	9.6*
O=S(=O)(c1ccc(Cl)cc1)c1ccccc1C(F)(F)F	0.36	.
Cc1nonc1NC(=O)N1CCOCC1	-1.4	1.3
Cn1c(=O)n(C)c2cc(CNCc3ccco3)ccc21	0.11	0.44
COc1ccc(C2CC(=O)N3CN(c4ccccc4OC)CSC3=C2C#N)cc1 (stereo unspecified)	4.3*	-2.1
Cc1[nH]c2ccccc2c1SCC(=O)NNC(=O)Nc1cccc(Cl)c1	14*	.
O=C(Cc1ccccc1)N(c1ccc2oc(=O)sc2c1)S(=O)(=O)c1ccccc1	-1.9	0.43
N=C1C(c2nc3ccccc3[nH]2)=C(O)CN1c1ccc(OCc2ccccc2)cc1	0.52	3
Cc1ccc(C)n1-c1ccc(SCC(=O)O)cc1	0.36	27*
Cc1ccc(S(=O)(=O)c2cn(C)c3cc(N4CC(C)CC(C)C4)c(F)cc3c2=O)cc1 (stereo unspecified)	.	-1.2
CCCNC(=O)CCCn1cnc2cc(S(=O)(=O)N(C)C)ccc21	.	-0.24
O=C(CSc1nc2ccccc2c(=O)[nH]1)Nc1cccc(Cl)c1	.	1.8
N#CC1=C2SCN(CCN3CCOCC3)CN2C(=O)CC1c1ccc(F)cc1 (stereo unspecified)	0.4	1.7
O=C(Nc1ccc2nsnc2c1)c1cc(=O)c2ccc(Br)cc2o1	-1.7	0.87
COC(=O)c1c(OC)cc2c(c1C)Oc1c(Cl)c(OC(C)=O)c(Cl)c(C)c1C(=O)O2	.	-0.25
Cc1ccc(C(=O)CC#N)cc1	-2.4	.
COC(=O)c1sc2ccc(N)cc2c1OC	5.4*	-2.8
O=C(Nc1nnc(-c2ccco2)s1)C(=O)c1c[nH]c2ccccc12	-2.1	17*
SMILES	CDC25B-CDK2 inh	HIV TAR-Tat
Cc1ccccc1N1CSC2=C(C#N)C(c3ccccc3)CC(=O)N2C1 (stereo unspecified)	5.4*	-1.6
CCN(CC)CCNc1cc(C)nc2cc(-c3ccc(OC)c(OC)c3)nn12	1.7	4*
COc1cc(C2CC(=O)N3CN(c4ccc(C)c(C)c4)CSC3=C2C#N)ccc1O (stereo unspecified)	0.52	1.6
CC(=O)C(C(C)=O)C1=C([N+](=O)[O-])C(=O)C(=O)c2ccccc21	3.5*	.
Cc1ccc(S(=O)(=O)Nc2cccc3ncccc23)cc1	-1.5	.
COc1ccc(OC)c(C2/C(=C(\O)c3ccccc3)C(=O)C(=O)N2c2cccnc2)c1 (stereo unspecified)	-3.8	1.9
COC(=O)CCc1ccc(OCC(O)CNC(C)C)cc1 (stereo unspecified)	.	1.5
C=C1c2ccccc2NC(=O)N1c1ccc(F)cc1	-1.9	.
CCc1nn(CC(=O)NCCCN2CCCCC2CC)c(=O)c2cc3occc3n12 (stereo unspecified)	-0.1	2
COc1cccc(C[C@H]2NC[C@H](O)[C@H]2OC(C)=O)c1	.	3.8*
CCOc1cccc(-c2nc(=S)c3c([nH]2)Oc2c(cccc2OC)C3)c1O	5.3	23*
O=C(Nc1cccc(S(=O)(=O)N2CCCC2)c1)c1nc(-n2cnnc2)ccc1Br	.	2.4
CCN1C(=O)C2(c3ccccc31)c1c(oc3cc(C)c(C)cc3c1=O)C(=O)N2CCOC (stereo unspecified)	-2.2	0.82
Cc1cc(C)c(S(=O)(=O)Nc2cc3c(cc2C)n(C)c(=O)n3C)c(C)c1	.	0.42
CC(C)NC(=O)c1c2c(nn1C)-c1ccccc1SC2	0.15	0.83
CCc1ccc2c(c1)c(=O)c(S(=O)(=O)c1ccc(Cl)cc1)cn2C	-0.4	1.5
C=CCN1/C(=C/c2cccc[n+]2C)Sc2ccccc21	0.99	6.7*
COc1ccc(OC)c(NC(=O)C(C)Sc2nnc(-c3ccoc3C)o2)c1 (stereo unspecified)	12*	2.1
CCCCSc1nc2c(c(=O)[nH]1)C(c1sccc1C)C(C(=O)OCC)=C(C)N2 (stereo unspecified)	-0.39	-1.5
COc1ccc(CCN2N=NC3C(=O)N(c4ccc(OC)cc4)C(=O)C32)cc1 (stereo unspecified)	-0.8	4
COc1cc(NC(=O)COc2ccc(-n3cnnn3)cc2)c(OC)cc1Cl	-8.2	4.6*
O=C(CCc1nc2sc3c(c2c(=O)[nH]1)CCCCC3)N1CCN(Cc2ccc3c(c2)OCO3)CC1	.	10*
O=C(NC1CC1)c1ccc(NC(=O)c2nsc3ccccc23)cc1	-3.1	2.2
O=C(c1ccc(-n2ccc3ccccc32)s1)N1CCC(C(=O)N2CCc3ccccc3C2)CC1	.	1.6
CCn1c(C(=O)NCCN(C)C)c(N2CCCC2=O)c2cc(F)ccc21	.	-0.26
